Bioassay records: PubChem BioAssay, National Center for Advancing Translational Sciences (NCATS)
Rows were chosen to be rich in hits. Some 13% of all compounds tested hit in one or more screens of this group.
ALDH1A1 block: qHTS Assay for Inhibitors of Aldehyde Dehydrogenase 1 (ALDH1A1); Aldehyde dehydrogenase 1A1 (Homo sapiens), P00352; Purified ALDH1A1, NADH fluorescence, propionaldehyde substrate; Potency, µM (highest dose often 75.3 µM), without a hit: at the highest dose activity, negative = inhibition, usual class: inhibitors; 7.3% of 220,000 active; AID 1030, 2008; active means well fitted inhibition curve with a large enough effect, not every such curve was filed as active; inconclusive means small, poorly fitted or top-dose-only effect, or another doubt; inactive means no such curve, though single readings can be large or run the other way;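 further: potency means the concentration at half of the fitted maximal effect; plate controls were no enzyme wells and a reference inhibitor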
Target sequence (P00352 whole entry, looked up): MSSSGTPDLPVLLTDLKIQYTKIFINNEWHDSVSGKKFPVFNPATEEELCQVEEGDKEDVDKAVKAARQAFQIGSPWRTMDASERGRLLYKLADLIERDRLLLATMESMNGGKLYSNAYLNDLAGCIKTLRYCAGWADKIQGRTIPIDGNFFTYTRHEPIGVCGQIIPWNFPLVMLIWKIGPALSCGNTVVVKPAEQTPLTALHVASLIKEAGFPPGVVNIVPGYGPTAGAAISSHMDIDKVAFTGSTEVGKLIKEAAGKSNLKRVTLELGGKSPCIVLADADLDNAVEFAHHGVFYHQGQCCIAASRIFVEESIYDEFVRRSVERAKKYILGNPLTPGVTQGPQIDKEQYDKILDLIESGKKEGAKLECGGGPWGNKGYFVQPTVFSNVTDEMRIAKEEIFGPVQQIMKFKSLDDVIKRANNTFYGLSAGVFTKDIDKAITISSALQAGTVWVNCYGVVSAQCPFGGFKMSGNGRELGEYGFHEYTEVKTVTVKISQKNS
LMNA splice mod: qHTS Assay for Modulators of Lamin A Splicing; 0.01% of 200,000 active; HeLa LMNA splicing GFP/RFP minigene ratio, 48 h; Potency, µM (doses to about 46.1 µM), without a hit: at the highest dose ratio change, negative = inhibition, usual class: inhibitors; active means well fitted inhibition curve with a large enough effect in the signal ratio, with a control signal flat, not every such curve was filed as active; inconclusive means small, poorly fitted or top-dose-only effect, or effect the other way, or a change in a side signal; the % refers to the signal ratio; further: potency means the concentration at half of the fitted maximal effect; on the % scale 0 is the no-effect control and ±100 the full control effect
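Read-out is the ratio of GFP to DsRed2 object intensity, acquired by 488 nm laser-scanning cytometry on HeLa lamin A-EGFP minigene reporter cells. Compound incubation 48 hrs at 37 °C in Opti-MEM with 2% FBS; DMSO 0.5% final.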
G9a inh: qHTS Assay for Inhibitors of Histone Lysine Methyltransferase G9a; G9a H3K9 monomethylation, AlphaScreen, 2 h; Potency, µM (titrated, usually from 102 µM), for the others: at the top dose activity, negative = inhibition, hits mostly inhibitors; 8.8% of 350,000 active; AID 504332, 2011; further: potency means the concentration at half of the fitted maximal effect; on the % scale 0 is the no-effect control and ±100 the full control effect; nearly all actives have a fitted effect of over 75% in size
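AlphaScreen read-out: biotin-H3K9 peptide (500 nM) methylation by 20 nM enzyme with 20 uM SAM, 2 h at room temperature after 15 min compound preincubation; anti-monomethyl H3K9 antibody plus donor/acceptor beads, 10 min dark.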
Sfp inh: qHTS Assay for Inhibitors of Bacillus subtilis Sfp phosphopantetheinyl transferase (PPTase); 4'-phosphopantetheinyl transferase ffp (Bacillus subtilis), Q9F4F7; Biochemical Sfp PPTase activity, qHTS; Potency, µM, without a hit: largest response in the series, negative = inhibition, usual class: inhibitors; 3.5% of 310,000 active; AID 1490, 2009;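 further: the enzyme is Sfp with the accession as filed and its product quenches rhodamine fluorescence; potency means the concentration at half of the fitted maximal effect; 0% = enzyme reaction without inhibitor and -100% = no enzyme wells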
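With Hepes-Na pH 7.6 buffer containing 10 mM MgCl2, Sfp (15 nM) modified BHQ-2-YbbR (12.5 uM) using rhodamine-CoA (5 uM). Two reads 30 minutes apart at 525/598 nm yielded each well's rate.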
miR-21 act: qHTS Assay for Modulators of miRNAs and/orActivators of miR-21. HeLa miR-21 FLuc reporter, luciferase, 48 h. Potency, µM (top dose mostly 38.3 µM), for inactives: at the highest dose activity change, positive = activation, usual class: activators. 340,000 tested, under 10 active. AID 2288, 2010;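 further: % of control where 0% means no effect; miR-21 action dims this reporter so a rising signal means less miR-21 action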
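HeLa miR-21-FLuc reporter line, endogenous miR-21; 2000 cells/well in DMEM/10% FBS; compound titration up to ~40uM final, 48 h, 37 degree Celsius; luciferase detection reagent, 15 min lysis, CCD luminescence.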
KDM4E inh: qHTS Assay for Inhibitors of Human Jumonji Domain Containing 2E (JMJD2E); Lysine-specific demethylase 4E (Homo sapiens), B2RXH2; JMJD2E catalytic domain, FDH-coupled NADH fluorescence (FDH is formaldehyde dehydrogenase); Potency, µM (highest dose often 57.1 µM), inactives show top-dose activity change, negative = inhibition, actives largely listed as inhibitors; 1.6% of 230,000 active; active means well fitted inhibition curve with a large enough effect, not every such curve was filed as active; inconclusive means small, poorly fitted or top-dose-only effect, or another doubt; inactive means no such curve, though single readings can be large or run the other way;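 further: potency means the concentration at half of the fitted maximal effect; 0% = wells with enzyme and -100% = buffer wells without enzyme; nearly all actives have a fitted effect of over 50% in size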
An asterisk follows results filed as active; [ ] = dose if it differs, or a comment. Unless noted, the call rests on the fitted dose curve; in most records, active means well fitted curve in the direction sought with a large enough effect; inconclusive means small, poorly fitted or top-dose-only effect, or another doubt; inactive means no such curve, though single readings can be large; an effect the other way counts as inactive or inconclusive.

COc1ccc(-c2nc3oc4cc(OC)ccc4c(=O)c3c(=O)n2Cc2ccco2)cc1 was read as ALDH1A1 block inconclusive, LMNA splice mod inconclusive, G9a inh 25µM*, Sfp inh 25µM*, miR-21 act 1% and KDM4E inh inconclusive.
Screening CCOc1ccc(N(C)c2ccc(/C=C3/SC(=S)NC3=O)cc2)cc1 returned Sfp inh -13% and miR-21 act -1%.
COc1ccc(CCNC(=O)CCC(=O)NC2CCCC(C)C2C)cc1OC (stereo not drawn) was read as G9a inh 46%, Sfp inh 14% and miR-21 act 5%.
`CCOC(=O)c1c(NC(=O)c2cccs2)sc(CC)c1-c1cccs1` gave ALDH1A1 block inconclusive, LMNA splice mod inconclusive, G9a inh 301%, Sfp inh -8%, miR-21 act -5% and KDM4E inh inconclusive.
COc1ccc(C2NC(=O)C(C#N)=C(S)N2c2cccc(C)c2)cc1OC (stereo not drawn) was read as ALDH1A1 block inconclusive, LMNA splice mod 2%[46 µM], G9a inh 40µM*, Sfp inh 32µM*, miR-21 act 5% and KDM4E inh -14%.
`O=C(CN1C(=O)c2ccccc2S1(=O)=O)c1ccc(F)c(F)c1` gave G9a inh 19%, Sfp inh 5% and miR-21 act 23%.
For CCCC(=O)c1ccc(N2CCN(C(=O)c3ccccc3)CC2)c(F)c1 the results were ALDH1A1 block inconclusive, LMNA splice mod -15%, G9a inh 9%[59 µM], Sfp inh 9%, miR-21 act 16% and KDM4E inh 5%.
COc1ccc(-c2c(NC(=O)c3ccco3)n(-c3ccc(C)cc3)nc(C)c2=O)cc1 was read as G9a inh -3%[59 µM], Sfp inh 8%, miR-21 act 2% and KDM4E inh inconclusive.
Screening CCN(Cc1nc(-c2ccc(OC)cc2)oc1C)S(=O)(=O)c1ccc(Cl)cc1 returned LMNA splice mod -9%[46 µM], G9a inh 13µM* and miR-21 act 13%.
`O=C(c1ccc(C#Cc2ccccc2)o1)N1CCN(c2ccccn2)CC1` gave ALDH1A1 block -8%, LMNA splice mod 3%, G9a inh 45µM*, Sfp inh inconclusive, miR-21 act -7% and KDM4E inh -7%.
`COc1ccc(/C=N/NC(=O)CNC(=O)c2ccncc2)cc1` gave G9a inh 41%, Sfp inh -1% and miR-21 act 0%.
`CCc1nc(Nc2cccc(F)c2)c2oc3ccccc3c2n1` gave G9a inh 45µM*, Sfp inh 1% and miR-21 act 4%.
Screening CCSc1nnc(Cn2c(=O)sc3ccccc32)n1C returned ALDH1A1 block 2%, LMNA splice mod -8%, G9a inh 10%[59 µM], Sfp inh 12%, miR-21 act 1% and KDM4E inh 0%.
Screening O=C(CCl)N1N=C(c2ccco2)CC1c1ccco1 (stereo not drawn) returned G9a inh 50µM*, Sfp inh -37% and miR-21 act inconclusive.
O=C(COc1ncnc2ccccc12)N1CCN(c2ccccc2)CC1 was read as ALDH1A1 block -10%, G9a inh 50µM*, Sfp inh 8%, miR-21 act -4% and KDM4E inh 2%.
CN1OC2C(=O)N(c3ccccc3)C(=O)C2C1c1ccc(F)cc1 (stereo not drawn) was read as ALDH1A1 block 8.9µM*, LMNA splice mod 2%, G9a inh -19%, Sfp inh 9%, miR-21 act -1% and KDM4E inh -5%.
`O=C(CNCC1CCCO1)Nc1ccc(N2CCCCCC2)cc1` (stereo not drawn) gave ALDH1A1 block 16µM*, LMNA splice mod -6%, G9a inh inconclusive, Sfp inh 56µM*, miR-21 act -11% and KDM4E inh -3%.
For CC(C)(C)n1nc2c(c1NC(=O)C1CC(=O)N(c3ccc(Cl)cc3)C1)CS(=O)(=O)C2 (stereo not drawn) the results were G9a inh 6%, Sfp inh 6% and miR-21 act 11%.
For COc1ccc(N2CCN(CC(=O)Nc3sccc3C#N)CC2)cc1 the results were ALDH1A1 block 3%, LMNA splice mod inconclusive, G9a inh -1%[59 µM], Sfp inh inconclusive, miR-21 act 0% and KDM4E inh 10%.
`O=C(c1cccc(C(F)(F)F)c1)C1CCCN(C(=O)CCn2cnnn2)C1` (stereo not drawn) gave G9a inh -6%[59 µM], Sfp inh 11%, miR-21 act -2% and KDM4E inh 5%.
COc1ccccc1CCNC(=O)C(=O)NCC(c1ccco1)S(=O)(=O)c1ccc(F)cc1 (stereo not drawn) was read as LMNA splice mod inconclusive, G9a inh 4%[59 µM] and miR-21 act 18%.
For C[C@H](NC(=O)[C@@H]1Cc2ccccc2CN1)C(=O)NC1CCCC1 the results were G9a inh 79µM*, Sfp inh 6% and miR-21 act -2%.
Screening Cc1ccc2c(c1)C1CN(C)CCC1N2C(=S)NC(=O)c1ccc(Br)cc1 (stereo not drawn) returned ALDH1A1 block 14µM*, LMNA splice mod 6%[46 µM], G9a inh 22µM*, Sfp inh -3%, miR-21 act -1% and KDM4E inh -6%.
COc1cc(/C=N/Nc2ccc(Cl)nn2)cc(OC)c1O was read as G9a inh 16µM*, Sfp inh 50µM* and miR-21 act 0%.
`COc1ccc(N/C(C)=C/C(=O)c2ccccc2)cc1` gave ALDH1A1 block -3%, LMNA splice mod 11%, G9a inh inconclusive, Sfp inh 3%, miR-21 act -58% and KDM4E inh -16%.
O=C(NC(=S)Nc1ccccc1[N+](=O)[O-])c1ccccc1Cl was read as Sfp inh -23%, miR-21 act -45% and KDM4E inh -10%.
For CSCC[C@H](NS(=O)(=O)c1ccc(C(C)=O)cc1)c1nnc2ccccn12 the results were G9a inh 45µM*, Sfp inh 5% and miR-21 act 0%.
